For experiment [1], the target named is T1, Muscle, skeletal receptor tyrosine-protein kinase (Homo sapiens) (UniProt O15146).
T1 sequence (whole entry): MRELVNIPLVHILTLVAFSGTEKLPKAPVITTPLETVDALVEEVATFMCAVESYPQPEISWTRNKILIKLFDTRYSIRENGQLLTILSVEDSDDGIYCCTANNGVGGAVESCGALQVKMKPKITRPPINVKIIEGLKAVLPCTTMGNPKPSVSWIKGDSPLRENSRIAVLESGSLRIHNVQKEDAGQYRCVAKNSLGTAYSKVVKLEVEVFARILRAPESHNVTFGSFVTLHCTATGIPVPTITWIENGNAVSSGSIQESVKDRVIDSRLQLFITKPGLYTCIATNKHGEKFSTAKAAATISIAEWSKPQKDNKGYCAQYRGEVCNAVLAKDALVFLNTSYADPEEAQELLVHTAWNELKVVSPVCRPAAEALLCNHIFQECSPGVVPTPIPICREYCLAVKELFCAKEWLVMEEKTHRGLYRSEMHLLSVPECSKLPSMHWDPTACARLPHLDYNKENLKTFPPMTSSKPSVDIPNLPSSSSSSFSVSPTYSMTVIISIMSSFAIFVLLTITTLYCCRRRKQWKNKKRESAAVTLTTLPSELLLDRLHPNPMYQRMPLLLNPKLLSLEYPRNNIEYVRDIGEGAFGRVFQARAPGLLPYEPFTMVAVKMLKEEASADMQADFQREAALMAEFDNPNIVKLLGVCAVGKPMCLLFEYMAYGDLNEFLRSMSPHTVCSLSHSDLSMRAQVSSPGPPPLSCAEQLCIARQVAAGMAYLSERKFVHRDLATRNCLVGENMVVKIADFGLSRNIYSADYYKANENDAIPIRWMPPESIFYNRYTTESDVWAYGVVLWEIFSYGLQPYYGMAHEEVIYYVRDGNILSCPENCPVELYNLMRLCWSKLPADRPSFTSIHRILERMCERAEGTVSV
As to conditions: at 1 µM.

In experiment [2] the target is T1, Muscle, skeletal receptor tyrosine-protein kinase (Homo sapiens). As to conditions: at 10 µM.
Experiment [3] concerns the target T2, Serine/threonine-protein kinase Nek11 (Homo sapiens) (UniProt Q8NG66).
T2 sequence (whole entry): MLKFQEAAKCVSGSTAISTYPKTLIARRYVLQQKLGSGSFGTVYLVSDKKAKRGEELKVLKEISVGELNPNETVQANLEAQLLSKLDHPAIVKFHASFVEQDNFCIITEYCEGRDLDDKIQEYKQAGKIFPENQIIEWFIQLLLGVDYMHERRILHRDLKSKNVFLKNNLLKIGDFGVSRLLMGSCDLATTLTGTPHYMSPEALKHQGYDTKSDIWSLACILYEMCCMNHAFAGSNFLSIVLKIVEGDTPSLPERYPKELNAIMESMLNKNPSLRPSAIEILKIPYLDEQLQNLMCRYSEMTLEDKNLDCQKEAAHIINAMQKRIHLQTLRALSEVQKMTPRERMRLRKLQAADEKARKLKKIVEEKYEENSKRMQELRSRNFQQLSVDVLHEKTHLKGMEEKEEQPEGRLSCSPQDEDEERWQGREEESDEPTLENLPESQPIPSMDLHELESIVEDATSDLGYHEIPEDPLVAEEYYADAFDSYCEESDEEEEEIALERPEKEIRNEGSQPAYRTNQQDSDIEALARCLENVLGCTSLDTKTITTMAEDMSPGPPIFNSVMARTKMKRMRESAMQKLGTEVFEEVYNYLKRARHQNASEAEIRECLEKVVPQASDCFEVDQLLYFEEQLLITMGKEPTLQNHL
The settings on record: at 1 µM.

Experiment [4] has as its target T2, Serine/threonine-protein kinase Nek11 (Homo sapiens). As to conditions: at 10 µM.
Experiment [5] addresses T3, Serine/threonine-protein kinase Nek2 (Homo sapiens) (UniProt P51955).
T3 sequence (whole entry): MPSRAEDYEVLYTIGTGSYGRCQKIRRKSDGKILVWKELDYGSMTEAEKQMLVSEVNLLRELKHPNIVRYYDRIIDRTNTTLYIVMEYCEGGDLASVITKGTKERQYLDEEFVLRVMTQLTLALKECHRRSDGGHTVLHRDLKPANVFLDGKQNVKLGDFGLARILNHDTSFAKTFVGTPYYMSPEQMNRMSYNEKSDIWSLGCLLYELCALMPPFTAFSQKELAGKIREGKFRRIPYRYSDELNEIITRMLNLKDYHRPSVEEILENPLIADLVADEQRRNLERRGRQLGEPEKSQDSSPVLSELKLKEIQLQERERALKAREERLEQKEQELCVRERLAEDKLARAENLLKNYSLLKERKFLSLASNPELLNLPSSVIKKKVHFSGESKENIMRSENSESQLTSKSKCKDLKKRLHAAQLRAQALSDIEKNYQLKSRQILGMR
As to conditions: at 1 µM.

Experiment [6] deals with T3, Serine/threonine-protein kinase Nek2 (Homo sapiens). The settings on record: at 10 µM.
Experiment [7] deals with T4, Serine/threonine-protein kinase Nek3 (Homo sapiens) (UniProt P51956).
T4 sequence (whole entry): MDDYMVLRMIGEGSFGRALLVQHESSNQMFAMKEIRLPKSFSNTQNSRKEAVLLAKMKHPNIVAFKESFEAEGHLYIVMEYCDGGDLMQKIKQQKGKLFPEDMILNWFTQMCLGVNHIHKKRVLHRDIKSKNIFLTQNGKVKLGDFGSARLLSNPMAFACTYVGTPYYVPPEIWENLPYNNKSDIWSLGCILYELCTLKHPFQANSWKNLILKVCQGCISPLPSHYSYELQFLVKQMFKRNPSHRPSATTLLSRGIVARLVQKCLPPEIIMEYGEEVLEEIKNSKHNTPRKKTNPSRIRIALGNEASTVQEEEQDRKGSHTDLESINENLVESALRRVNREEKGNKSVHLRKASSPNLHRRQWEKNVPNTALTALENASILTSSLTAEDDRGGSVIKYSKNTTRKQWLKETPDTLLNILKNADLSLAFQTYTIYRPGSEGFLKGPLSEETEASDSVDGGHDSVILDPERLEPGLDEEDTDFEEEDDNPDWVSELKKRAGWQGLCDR
As to conditions: at 1 µM.

For experiment [8], the target named is T4, Serine/threonine-protein kinase Nek3 (Homo sapiens). As to conditions: at 10 µM.
In experiment [9] the target is Serine/threonine-protein kinase tousled-like 2 (Homo sapiens) (UniProt Q86UE8). The settings on record: at 1 µM.
Experiment [10] shares this target. As to conditions: at 10 µM.
Experiment [11] has as its target T5, Testis-specific serine/threonine-protein kinase 1 (Homo sapiens) (UniProt Q9BXA7).
T5 sequence (whole entry): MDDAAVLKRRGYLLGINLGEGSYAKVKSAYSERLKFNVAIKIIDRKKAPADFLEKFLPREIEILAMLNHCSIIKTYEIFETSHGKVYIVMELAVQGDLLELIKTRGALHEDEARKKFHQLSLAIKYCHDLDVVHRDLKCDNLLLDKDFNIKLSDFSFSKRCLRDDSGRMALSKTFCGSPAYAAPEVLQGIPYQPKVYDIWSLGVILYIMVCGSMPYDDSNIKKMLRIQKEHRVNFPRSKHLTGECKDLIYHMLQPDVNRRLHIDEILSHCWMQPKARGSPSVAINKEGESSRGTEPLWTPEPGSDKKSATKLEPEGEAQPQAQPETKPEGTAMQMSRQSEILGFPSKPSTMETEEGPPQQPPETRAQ
As to conditions: at 1 µM.

The target of experiment [12] is T5, Testis-specific serine/threonine-protein kinase 1 (Homo sapiens). As to conditions: at 10 µM.
The target of experiment [13] is T6, Testis-specific serine/threonine-protein kinase 2 (Homo sapiens) (UniProt Q96PF2).
T6 sequence (whole entry): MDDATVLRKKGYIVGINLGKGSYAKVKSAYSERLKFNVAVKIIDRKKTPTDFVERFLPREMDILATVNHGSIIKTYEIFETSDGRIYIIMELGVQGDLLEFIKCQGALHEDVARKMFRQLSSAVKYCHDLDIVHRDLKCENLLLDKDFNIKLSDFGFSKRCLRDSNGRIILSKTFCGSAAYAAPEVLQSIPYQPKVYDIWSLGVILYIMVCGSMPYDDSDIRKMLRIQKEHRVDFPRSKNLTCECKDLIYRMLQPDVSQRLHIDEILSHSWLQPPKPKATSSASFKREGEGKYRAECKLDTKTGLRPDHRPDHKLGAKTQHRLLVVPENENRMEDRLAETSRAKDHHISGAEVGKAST
As to conditions: at 10 µM.

The target in experiment [14] is T7, Tyrosine-protein kinase Tec (Homo sapiens) (UniProt P42680).
T7 sequence (whole entry): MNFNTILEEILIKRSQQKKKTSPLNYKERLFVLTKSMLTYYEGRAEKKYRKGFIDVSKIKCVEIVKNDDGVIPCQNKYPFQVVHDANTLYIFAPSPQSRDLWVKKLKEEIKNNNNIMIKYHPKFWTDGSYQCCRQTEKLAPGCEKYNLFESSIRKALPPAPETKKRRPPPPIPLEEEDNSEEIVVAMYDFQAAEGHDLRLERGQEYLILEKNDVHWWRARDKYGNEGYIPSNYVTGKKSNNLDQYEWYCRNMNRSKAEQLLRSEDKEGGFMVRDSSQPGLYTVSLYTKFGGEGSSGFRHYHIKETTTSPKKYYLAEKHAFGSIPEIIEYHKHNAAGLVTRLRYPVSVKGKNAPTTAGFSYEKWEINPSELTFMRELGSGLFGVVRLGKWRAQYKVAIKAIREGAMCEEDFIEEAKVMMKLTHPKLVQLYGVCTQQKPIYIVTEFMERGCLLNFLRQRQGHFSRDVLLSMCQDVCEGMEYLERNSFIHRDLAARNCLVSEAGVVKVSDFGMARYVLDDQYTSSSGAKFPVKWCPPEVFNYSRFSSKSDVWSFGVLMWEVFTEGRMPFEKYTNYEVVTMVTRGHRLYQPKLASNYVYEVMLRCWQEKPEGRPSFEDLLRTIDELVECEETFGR
The settings on record: at 1 µM.

The target in experiment [15] is T7, Tyrosine-protein kinase Tec (Homo sapiens). The settings on record: at 10 µM.
In experiment [16] the target is Angiopoietin-1 receptor (Homo sapiens) (UniProt Q02763). The settings on record: at 1 µM.
For experiment [17] the target is unchanged. As to conditions: at 10 µM.
The target in experiment [18] is High affinity nerve growth factor receptor (Homo sapiens) (UniProt P04629). The settings on record: at 1 µM.
Experiment [19] shares this target. The settings on record: at 10 µM.
For experiment [20], the target named is BDNF/NT-3 growth factors receptor (Homo sapiens) (UniProt Q16620). The settings on record: at 1 µM.

Structures are written as SMILES.

This note sets out measurements from ChEMBL document CHEMBL2218924, “A broad activity screen in support of a chemogenomic map for kinase signalling research and drug discovery” (Biochem J, 2013).

Chain of High affinity nerve growth factor receptor (Homo sapiens) (P04629 33-796 limits assumed): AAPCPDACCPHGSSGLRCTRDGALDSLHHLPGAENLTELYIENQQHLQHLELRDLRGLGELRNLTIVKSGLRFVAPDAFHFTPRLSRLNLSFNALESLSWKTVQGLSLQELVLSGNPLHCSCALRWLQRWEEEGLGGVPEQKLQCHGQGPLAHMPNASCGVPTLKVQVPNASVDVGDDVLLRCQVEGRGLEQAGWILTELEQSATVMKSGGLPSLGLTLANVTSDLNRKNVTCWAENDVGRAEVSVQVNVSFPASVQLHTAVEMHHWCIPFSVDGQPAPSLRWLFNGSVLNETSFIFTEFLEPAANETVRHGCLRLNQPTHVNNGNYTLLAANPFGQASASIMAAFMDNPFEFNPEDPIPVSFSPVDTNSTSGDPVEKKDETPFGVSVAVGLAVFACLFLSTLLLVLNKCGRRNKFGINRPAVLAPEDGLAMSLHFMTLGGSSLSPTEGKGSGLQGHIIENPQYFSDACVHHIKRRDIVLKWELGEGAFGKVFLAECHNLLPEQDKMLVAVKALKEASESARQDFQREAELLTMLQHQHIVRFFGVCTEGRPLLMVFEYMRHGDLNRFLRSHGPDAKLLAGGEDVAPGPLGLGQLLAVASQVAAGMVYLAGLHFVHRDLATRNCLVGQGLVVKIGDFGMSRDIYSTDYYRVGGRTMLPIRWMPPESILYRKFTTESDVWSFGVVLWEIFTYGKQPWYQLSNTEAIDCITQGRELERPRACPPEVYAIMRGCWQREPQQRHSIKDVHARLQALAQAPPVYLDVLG
Chain of BDNF/NT-3 growth factors receptor (Homo sapiens) (Q16620 32-822 limits assumed): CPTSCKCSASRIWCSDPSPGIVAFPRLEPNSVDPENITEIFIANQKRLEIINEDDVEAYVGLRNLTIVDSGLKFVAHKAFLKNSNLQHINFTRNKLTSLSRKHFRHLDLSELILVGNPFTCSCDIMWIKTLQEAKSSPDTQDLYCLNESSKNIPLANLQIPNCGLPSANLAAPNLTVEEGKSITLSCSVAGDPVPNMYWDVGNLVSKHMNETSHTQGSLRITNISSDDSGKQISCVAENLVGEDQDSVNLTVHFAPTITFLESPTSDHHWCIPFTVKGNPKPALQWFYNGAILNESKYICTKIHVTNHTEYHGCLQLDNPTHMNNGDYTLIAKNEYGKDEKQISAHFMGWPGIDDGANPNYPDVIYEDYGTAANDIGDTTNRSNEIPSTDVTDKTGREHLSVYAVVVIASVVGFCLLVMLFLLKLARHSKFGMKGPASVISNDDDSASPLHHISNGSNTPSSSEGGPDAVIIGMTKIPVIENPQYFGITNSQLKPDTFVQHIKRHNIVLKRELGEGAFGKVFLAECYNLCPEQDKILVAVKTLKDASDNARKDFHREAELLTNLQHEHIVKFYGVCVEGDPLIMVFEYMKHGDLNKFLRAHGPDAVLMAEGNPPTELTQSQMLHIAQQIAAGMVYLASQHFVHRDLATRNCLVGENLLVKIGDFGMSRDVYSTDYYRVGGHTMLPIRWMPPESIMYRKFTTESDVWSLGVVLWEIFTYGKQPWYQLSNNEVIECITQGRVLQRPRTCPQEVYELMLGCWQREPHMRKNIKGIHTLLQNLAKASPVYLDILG
Chain of Serine/threonine-protein kinase tousled-like 2 (Homo sapiens) (Q86UE8 whole entry, looked up): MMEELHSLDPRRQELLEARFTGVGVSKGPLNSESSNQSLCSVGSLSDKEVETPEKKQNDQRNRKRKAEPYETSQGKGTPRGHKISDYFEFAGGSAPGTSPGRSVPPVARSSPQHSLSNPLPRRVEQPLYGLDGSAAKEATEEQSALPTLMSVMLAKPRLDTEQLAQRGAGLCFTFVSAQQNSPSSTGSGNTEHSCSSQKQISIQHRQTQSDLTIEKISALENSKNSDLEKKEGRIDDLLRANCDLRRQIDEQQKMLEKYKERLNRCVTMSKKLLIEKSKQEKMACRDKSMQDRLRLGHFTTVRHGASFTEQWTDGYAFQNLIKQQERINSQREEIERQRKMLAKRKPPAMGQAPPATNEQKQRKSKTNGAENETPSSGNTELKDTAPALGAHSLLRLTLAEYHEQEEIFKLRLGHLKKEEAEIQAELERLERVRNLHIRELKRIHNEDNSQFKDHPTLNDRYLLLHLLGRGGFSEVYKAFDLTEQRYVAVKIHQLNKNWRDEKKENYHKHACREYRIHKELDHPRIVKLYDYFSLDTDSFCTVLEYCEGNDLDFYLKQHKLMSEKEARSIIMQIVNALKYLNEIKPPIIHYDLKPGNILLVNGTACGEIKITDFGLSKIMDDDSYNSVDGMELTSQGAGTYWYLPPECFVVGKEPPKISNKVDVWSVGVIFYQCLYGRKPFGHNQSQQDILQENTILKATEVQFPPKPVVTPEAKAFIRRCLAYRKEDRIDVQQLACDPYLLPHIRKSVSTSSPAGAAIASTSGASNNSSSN
Chain of Angiopoietin-1 receptor (Homo sapiens) (Q02763 whole entry): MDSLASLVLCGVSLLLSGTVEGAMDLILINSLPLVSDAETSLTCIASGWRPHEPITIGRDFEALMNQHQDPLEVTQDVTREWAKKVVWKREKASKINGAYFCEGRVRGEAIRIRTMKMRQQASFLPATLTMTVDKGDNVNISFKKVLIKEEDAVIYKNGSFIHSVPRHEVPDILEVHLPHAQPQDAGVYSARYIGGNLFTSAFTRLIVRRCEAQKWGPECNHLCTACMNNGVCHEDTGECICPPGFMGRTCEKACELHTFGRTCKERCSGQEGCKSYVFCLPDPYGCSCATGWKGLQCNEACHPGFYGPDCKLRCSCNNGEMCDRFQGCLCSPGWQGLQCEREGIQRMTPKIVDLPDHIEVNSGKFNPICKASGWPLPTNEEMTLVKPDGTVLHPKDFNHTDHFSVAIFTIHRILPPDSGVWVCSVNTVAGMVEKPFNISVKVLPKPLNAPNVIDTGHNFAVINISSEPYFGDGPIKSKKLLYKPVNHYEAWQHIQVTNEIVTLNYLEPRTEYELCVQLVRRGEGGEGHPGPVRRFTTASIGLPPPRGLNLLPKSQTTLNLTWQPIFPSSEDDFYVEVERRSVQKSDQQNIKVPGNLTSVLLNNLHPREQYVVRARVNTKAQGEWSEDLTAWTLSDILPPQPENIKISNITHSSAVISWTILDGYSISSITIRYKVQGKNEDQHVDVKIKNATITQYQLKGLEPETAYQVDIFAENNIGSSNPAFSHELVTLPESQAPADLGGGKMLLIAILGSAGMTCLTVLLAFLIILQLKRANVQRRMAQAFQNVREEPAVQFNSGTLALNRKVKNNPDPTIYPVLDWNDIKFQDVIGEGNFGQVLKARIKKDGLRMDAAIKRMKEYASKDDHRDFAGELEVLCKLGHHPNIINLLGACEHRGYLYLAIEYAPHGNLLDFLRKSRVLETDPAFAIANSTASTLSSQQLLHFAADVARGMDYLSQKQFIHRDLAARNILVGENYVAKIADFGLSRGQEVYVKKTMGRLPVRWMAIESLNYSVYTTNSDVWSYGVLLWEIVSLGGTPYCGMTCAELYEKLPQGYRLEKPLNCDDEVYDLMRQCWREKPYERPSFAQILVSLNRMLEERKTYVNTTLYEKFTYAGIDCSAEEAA

On to `CC(=O)O/N=C1\C(=C2\C(=O)Nc3cc(Br)ccc32)Nc2ccccc21`, for which the residual activity in [1] was found to be 73%; in experiment [2] it was 51%; in experiment [3] it was 60%; in experiment [4], 67%; in [5], 101%; in experiment [6], 87%. The residual activity was found to be 82% in [7]; 84% in experiment [8]; 92% in experiment [9]; 86% in experiment [10]; 92% in experiment [11]; 86% in experiment [12]. The residual activity was 92% in experiment [13]; 59% in experiment [14]; 21% in [15]; 86% in [16]; 87% in experiment [17]; 6% in experiment [18]. For the same compound, the residual activity in [19] was 0%; in experiment [20] it was 29%.

Take `Nc1n[nH]c2nnc(-c3c(-c4ccccc4)nn4ccccc34)cc12`: the residual activity was found to be 86% in experiment [2]; 107% in experiment [3]; 97% in experiment [4]; 91% in [5]; 86% in [6]; 83% in [7]. Further, the residual activity in [8] turned out to be 87%; in experiment [9], 89%; in experiment [10], 82%; in experiment [11], 87%; in experiment [12] it was 90%; in experiment [13], 86%. Besides, the residual activity in experiment [14] was 82%; in [15], 50%; in experiment [16], 94%; in [17], 72%; in experiment [18], 68%; in [19], 24%. Moreover, in experiment [20], the residual activity turned out to be 94%.

Regarding `CCOc1cc2ncnc(Nc3cccc(Br)c3)c2cc1OCC`, the residual activity in experiment [1] is 95%; in [2], 70%; in [3], 104%; in experiment [4], 89%; in experiment [5] it was 77%; in [6] it was 93%. Also, the residual activity in experiment [7] was determined as 118%; in experiment [8] it was 88%; in experiment [9], 98%; in experiment [10], 95%; in experiment [11] it was 99%; in experiment [12], 83%. For the same compound, the residual activity in experiment [13] amounted to 67%; in experiment [14] it was 74%; in experiment [15] it was 38%; in [16] it was 48%; in experiment [17], 46%; in [18], 87%. For the same compound, the residual activity in experiment [19] came to 43%; in experiment [20], 116%.
